Screening results from PubChem BioAssay.
An excerpt weighted towards active compounds, which were near 6.9% of everything screened.
CSC inhib = cancer stem cell viability inhibitors, primary screen, luminescence | cancer stem cell-like cells viability | inhibition, % at 7.5 µM | actives 1.1% (n = 300,000) | AID 2717, 2010; in the data active = inhibition above about 75%; tested in HMLE shEcad cells
GRIN3A LBD mod = binders of NR3A ligand-binding domain, primary screen, biophysical, differential scanning fluorimetry, uHTS. Glutamate receptor ionotropic, NMDA 3A (GRIN3A) ligand-binding domain. NR3A LBD differential scanning fluorimetry, Tm shift; 0% = protein alone, 100% = glycine-bound protein. Tm shift relative to glycine control, % at 25 µM. actives 2.5% (n = 340,000);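 active = melting temperature shift of at least 10% of the positive control shift, at one fixed dose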
Beta apoptosis = inhibitors of cytokine-induced beta cell apoptosis, primary screen, luminescence. INS-1E cytokine-induced death, ATP luminescence, 48 h; percent of positive-control rescue, neutral wells zero. protection from apoptosis, % (concentration not given with the values). actives 0.8% (n = 300,000);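 active = Every replicate reaches about 75%, or at least half do and their mean reaches it too, limit read from the data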;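 also: 0% = cytokine-treated negative control wells and 100% = positive control rescue; higher means more ATP so stronger rescue from cytokine killing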
MPTP block = mitochondrial permeability transition pore inhibitors, primary screen, biochemical, isolated mouse mitochondria, absorbance; Ca2+ swelling absorbance, 30 min; inhibition, % at 10 µM; actives 1.4% (n = 360,000);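 active = inhibition of 50% or more, scaled per plate between neutral and stimulator controls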;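 also: 0% = DMSO wells given calcium and 100% = 1 mM EGTA wells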
Mdm2 MdmX PPI = inhibitors of human Mdm2-MdmX association, primary screen, cell-based, luminescence, split luciferase, SaOS-2, uHTS; Protein Mdm4 (Homo sapiens) + E3 ubiquitin-protein ligase Mdm2 (Homo sapiens), …; SaOS-2 split-luciferase Mdm2/MdmX complementation; inhibition, % at 8 µM; actives 3% (n = 330,000); AID 485346, 2010;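 active = inhibition of at least 50% at 8 µM in the primary screen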
Target sequence (O15151 whole entry, looked up): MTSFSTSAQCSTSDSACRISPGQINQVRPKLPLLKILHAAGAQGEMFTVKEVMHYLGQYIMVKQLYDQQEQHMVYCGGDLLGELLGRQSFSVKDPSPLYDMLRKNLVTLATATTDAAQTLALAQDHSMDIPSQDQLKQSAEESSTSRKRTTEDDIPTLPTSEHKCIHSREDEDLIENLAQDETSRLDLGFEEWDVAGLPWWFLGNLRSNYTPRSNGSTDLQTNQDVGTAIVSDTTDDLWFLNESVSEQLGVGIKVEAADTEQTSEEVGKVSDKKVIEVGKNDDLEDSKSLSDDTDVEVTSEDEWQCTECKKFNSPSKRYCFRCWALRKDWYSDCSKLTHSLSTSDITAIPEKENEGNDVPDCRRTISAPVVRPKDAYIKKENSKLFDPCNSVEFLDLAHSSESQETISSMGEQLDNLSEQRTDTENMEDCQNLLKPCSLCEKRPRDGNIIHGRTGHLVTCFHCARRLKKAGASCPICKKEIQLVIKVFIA
Target sequence (Q00987 whole entry, looked up): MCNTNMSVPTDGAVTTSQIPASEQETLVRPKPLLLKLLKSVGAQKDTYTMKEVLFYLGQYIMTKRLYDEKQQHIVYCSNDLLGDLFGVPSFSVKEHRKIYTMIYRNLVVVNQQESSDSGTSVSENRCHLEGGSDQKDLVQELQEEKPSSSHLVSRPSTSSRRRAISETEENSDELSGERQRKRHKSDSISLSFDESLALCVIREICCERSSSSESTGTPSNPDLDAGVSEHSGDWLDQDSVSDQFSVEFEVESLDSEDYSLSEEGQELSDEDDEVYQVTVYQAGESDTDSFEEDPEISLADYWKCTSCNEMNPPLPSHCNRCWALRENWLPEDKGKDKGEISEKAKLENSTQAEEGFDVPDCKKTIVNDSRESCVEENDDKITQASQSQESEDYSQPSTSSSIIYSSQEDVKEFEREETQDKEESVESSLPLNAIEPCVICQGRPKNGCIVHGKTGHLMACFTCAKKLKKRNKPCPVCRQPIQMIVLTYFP
SKKanGAS inh = S. pyogenes SKKanGAS growth inhibitors in kanamycin, primary screen, streptokinase expression inhibitor project, SKKanGAS strain, BacTiter-Glo luminescence; 6 h; inhibition, % at 7.5 µM; actives 1.3% (n = 300,000);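 active = mean replicate score, as percent of positive control median, at least 50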;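 also: strain carries kanamycin resistance gene driven by streptokinase promoter and grows in 40 µg/ml kanamycin; loss of luminescence reflects streptokinase promoter inhibition or plain growth inhibition; 0% = median of DMSO wells and 100% = positive control at its reference dose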
The depositor's hits bear a star; · = not tested or not shown.

SMILES | CSC inhib | GRIN3A LBD mod | Beta apoptosis | MPTP block | Mdm2 MdmX PPI | SKKanGAS inh
CCn1c2ccccc2c2cc(/C=N/NC(=O)c3ccc(O)cc3)ccc21 | 6 | 38* | 9 | -3 | -4 | 19
Cc1ccc(C(=O)N(C)Cc2ccc(N3CCOCC3)cc2)cc1S(=O)(=O)NCc1ccccc1 | -8 | 0 | -5 | 0 | 23 | ·
COc1ccc(-c2sc3ccc(N4CCOCC4)cc3c2C#CC(C)(C)O)cc1 | 87* | -7 | -6 | 1 | 42 | ·
CC(/C=C1\SC(=S)N(NC(=O)c2ccc(O)cc2)C1=O)=C\c1ccccc1 | 76* | -9 | 6 | -1 | -4 | 47
O=C(NN=Cc1c[nH]c2ccccc12)NN=Cc1c[nH]c2ccccc12 | · | · | · | 3 | · | ·
CNC(=S)Nc1ccc(Cc2ccncc2)cc1 | -9 | -1 | -2 | 2 | 17 | 0
CC(C)CNC(=O)C1(C)CCCCCN1C(=O)c1cc(C#N)cs1 (configuration not stated) | · | · | · | 0 | · | ·
O=C(O)CN1C(=O)/C(=C/C=C/c2ccccc2)SC1=S | -7 | 21* | -2 | 8 | -26 | 3
Cc1ccc(Oc2nc(CN3CCOCC3)nc3sc4c(c23)CCC(C)C4)cc1C (configuration not stated) | 120* | -2 | 0 | 0 | 14 | 25
COc1ccc2cc(-c3ccsc3)ncc2c1 | -8 | 30* | -7 | 0 | -200 | ·
CCCOc1ccc(C(=O)NNC(=S)NC(=O)CC)cc1 | 24 | 5 | 71 | -2 | 47 | 106*
CCc1cc(/C(Cc2ccc3ccccc3n2)=N\O)c(O)cc1O | 19 | 29* | 1 | 6 | 8 | -10
CCN(Cc1ccccc1)S(=O)(=O)c1ccc(C(=O)Nc2nnc(-c3ccccc3OC)o2)cc1 | 6 | 3 | 11 | -24 | 42 | 94*
O=C(CSc1nnc(CNC(=O)c2ccc(F)cc2)o1)NCc1ccccc1Cl | -5 | 4 | · | -1 | 6 | 51*
COc1cc2cc(CCOC(=O)c3ccc(C#N)cc3)oc(=O)c2cc1OC | -16 | 5 | -11 | 0 | -10 | ·
Cc1ccc(-n2ncc3c(NCCCn4ccnc4)ncnc32)c(C)c1 | 2 | -2 | -4 | 0 | 27 | -1
COc1ccccc1CN=Cc1[nH]c2ccc(Br)c(Cl)c2c1O | -5 | -1 | -7 | 1 | 15 | 3
CC(C)CC(=O)NC(=S)N(Cc1ccccc1)Cc1ccccc1 | 3 | -1 | -2 | 0 | -17 | 54*
CN(c1ccccc1)S(=O)(=O)c1ccc(NC(=O)c2ccccc2C(=O)O)cc1 | -1 | -1 | · | 4 | 14 | 0
O=C(Nc1ccc(S(=O)(=O)N2CCCc3ccccc32)cc1)C1CCCO1 (configuration not stated) | · | 11* | -2 | -1 | 3 | -5
O=C(N/N=C/c1cc(Br)cc(Br)c1O)c1ccncc1 | -6 | -6 | 79* | · | 18 | 69*
COc1c(CC=C(C)C)c(O)cc2oc(=O)c3c4ccc(O)cc4oc3c12 | -2 | 10 | -6 | 3 | 2 | 13
COc1ccc(NC(=O)N2C3CCCC2CC(NC(=O)c2ccccc2)C3)cc1 (configuration not stated) | 11 | -2 | 5 | 0 | -13 | -4
Cn1c(N)c(C(=O)COC(=O)CCCc2c[nH]c3ccccc23)c(=O)n(C)c1=O | 3 | -4 | 0 | 2 | 0 | 75*
Cn1c(N)c(C(=O)COC(=O)CCc2nc3ccccc3s2)c(=O)n(C)c1=O | -10 | -2 | -6 | 2 | 27 | -1
SMILES | CSC inhib | GRIN3A LBD mod | Beta apoptosis | MPTP block | Mdm2 MdmX PPI | SKKanGAS inh
COc1ccc(/C=C/C(=O)Nc2ccc(C(N)=O)cc2)cc1OC | -8 | 15* | · | 4 | 15 | 0
COc1cccc(CN(C)C(=O)c2[nH]c(C)c(C(C)=O)c2C)c1OC | · | 0 | 16 | 1 | 21 | 0
CCN1C(=O)/C(=C/c2cn(-c3ccccc3)nc2-c2cccnc2)SC1=S | · | 0 | · | 1 | · | ·
Cc1[nH]c2ccc(C(=O)N3CCN(c4ccccc4Cl)CC3)cc2c1C | 51 | -8 | -5 | 0 | 28 | 25
CC(=O)Nc1cccc(-c2nnc(-c3ccccc3)o2)c1 | -11 | 1 | -2 | 1 | -34 | -9
COc1cccc(OC)c1C(=O)NC(=S)NCc1cccnc1 | -22 | 1 | -8 | -2 | 7 | -3
CCOC(=O)C(Oc1ccc2c(-c3ccccc3)cc(=O)oc2c1C)c1ccccc1 (configuration not stated) | · | 14* | · | 2 | 3 | 4
O=C1C(NS(=O)(=O)c2cccs2)=C(N2CCN(c3cccc(C(F)(F)F)c3)CC2)C(=O)c2ccccc21 | 37 | -4 | 2 | 2 | -13 | 55*
CCOc1ccc(-c2nnc3ccc(SCC(=O)Nc4nc5ccc(C)cc5s4)nn23)cc1 | 1 | 22* | -6 | 2 | 16 | 21
COc1ccc(NC(=O)CSc2nnc(C)n2C2CC2)cc1S(=O)(=O)N1CCOCC1 | 7 | -2 | -1 | -1 | -16 | ·
CC(=O)c1c(C)[nH]c(C(=O)OCC(=O)NCc2ccc(Cl)cc2)c1C | · | -1 | -4 | 1 | 31 | ·
C/C(Cc1nnn(-c2cc(C)on2)n1)=N\O | -13 | -2 | -1 | 1 | 15 | -1
COc1ccc(-c2cc(C)no2)cc1S(=O)(=O)N1CCN(C(=O)c2ccco2)CC1 | -6 | 0 | -5 | 0 | 10 | 1
Cc1[nH]n(-c2ccccc2)c(=O)c1-c1ccccc1 | 6 | -1 | 0 | -9 | -1 | -2
Cc1ccnc(NC(=O)Cc2ccc([N+](=O)[O-])cc2)c1 | · | -2 | -4 | 0 | 14 | -3
Cn1c(Cc2cccs2)nnc1SCC(=O)Nc1ccc(F)cc1F | -7 | 2 | 1 | 0 | 6 | 2
Cc1ccc(CNC(=O)c2ccc3c(=O)[nH]c4c(C(=O)NCC5CCCO5)sc(=S)n4c3c2)cc1 (configuration not stated) | 2 | 2 | -3 | 20 | 21 | 56*
Cc1ccc(OCC(=O)NCCCNC(=O)c2ccco2)cc1 | -8 | -2 | 2 | -1 | -26 | -4
COc1ccc(-c2cn(-c3ccc(Cl)cc3)c3[n+]2CCCCC3)cc1 | 17 | -1 | 100* | 4 | 22 | -15
COc1cccc(-c2cc(C(F)(F)F)nc(N3CCCCC3)n2)c1 | 24 | 5 | 12 | 3 | -33 | 57*
COc1ccc(CNC(=O)c2cc(S(=O)(=O)N3CCCCC3)ccc2Cl)cc1OC | -15 | 2 | 0 | 11 | 34 | ·
